KB-V1 MDR tox – kills drug-selected multidrug resistant KB-V1 cells | KB-V1 MDR cells viability, CellTiter-Glo, 72 h | Potency, µM (top dose mostly 46.1 µM), usual class: cytotoxic | hit rate 3.4% among 400,000; note: % is set by controls: 0 for no effect and ±100 for the full control effect; nearly all actives have a fitted effect of over 60% in size
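KB-V1 MDR subline cells in DMEM (phenol-red free, 10% FBS) exposed to compounds in qHTS concentration series for 72 h at 37 degrees C. Viability read by CellTiter-Glo luminescence; concentration-effect curves fitted after normalization and correction.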
MCF10A rereplic – inducers of DNA re-replication in MCF 10A breast cells | MCF 10A DNA re-replication, Hoechst nuclear intensity, 48 h | Potency, µM (series often up to 46.1 µM), for inactives: at the highest dose activity, positive = re-replication, most hits filed as activators | hit rate 2.9% among 350,000; note: % of control where 0% means no effect; nearly all actives have a fitted effect of over 50% in size
SW480 rereplic – DNA re-replication induction in SW480 cells | SW480 DNA re-replication, Hoechst DNA content imaging, 48 h | hit rate 1.8% among 340,000 | Potency, µM (doses to about 46.1 µM), for the others: top-dose re-replication activation, most hits filed as activators; note: % of control where 0% means no effect; nearly all actives have a fitted effect of over 55% in size
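Hoechst fluorescence of nuclei (405 nm excitation, 500-530 nm emission) measured by plate-scanning imager after 48 hr compound exposure at 37 C; re-replication scored as increased number of nuclei with elevated intensity.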
HT1080 IDH1KD tx – HT-1080 IDH1 knockdown cell toxicity (counter line) | Potency, µM (highest dose often 46.1 µM), for inactives: top-dose activity, negative = toxicity, hits mostly cytotoxic | hit rate 2% among 360,000 | AID 686971 | HT-1080 IDH1 knockdown viability, ATP luminescence, 48 h;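 note: 0% = DMSO wells and -100% = cell-free medium wells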
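HT-1080-IDH1KD cells (IDH1 knocked down), 750/well in RPMI with 5% FBS, treated with compound 48 h at 37 degrees C. Viability by CellTiter-Glo luminescence, normalised to DMSO and no-cell wells; concentration-response curves classed.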
HT1080NT lethal – kills 2HG-producing HT-1080-NT fibrosarcoma cells; Potency, µM (doses to about 46.1 µM), for inactives: at the highest dose activity, negative = less viability, actives largely listed as cytotoxic; hit rate 1.6% among 360,000; HT-1080-NT fibrosarcoma viability, CellTiter-Glo ATP luminescence, 48 h;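 note: NT is the 2HG producing partner of a matched IDH1 knockdown line; 0% = DMSO-treated cells and -100% = media-only wells without cells; nearly all actives have a fitted effect of over 55% in size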
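Read-out is CellTiter-Glo luminescence after 10 minutes at room temperature, following 48 hours' compound treatment of HT-1080-NT cells (750 cells/well, RPMI, 5% FBS, 37 degrees C).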
KB-3-1 cytotox – kills parental KB-3-1 adenocarcinoma cells | hit rate 1.4% among 400,000 | KB-3-1 viability, CellTiter-Glo ATP luminescence, 72 h | Potency, µM (titrated, usually from 46.1 µM), actives largely listed as cytotoxic; note: % is set by controls: 0 for no effect and ±100 for the full control effect; nearly all actives have a fitted effect of over 60% in size
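Viability of parental KB-3-1 cells, measured by CellTiter-Glo luminescence, followed a 72 h incubation at 37 °C with pinned compounds in phenol-red-free DMEM containing 10% FBS.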
* = called active by the depositor; i = inactive; ? = inconclusive; / = no result given; [ ] = dose if it differs, or a comment. This is a sample that favours compounds with a hit; in the whole collection about 8% have one here. Calls come from the whole dose curve; as a rule, active = well fitted curve in the direction sought with a large enough effect; inconclusive = small, poorly fitted or top-dose-only effect, or another doubt; inactive = no such curve, though single readings can be large; an effect the other way counts as inactive or inconclusive. Potency is the fitted concentration of half-maximal effect.

SMILES	KB-V1 MDR tox	MCF10A rereplic	SW480 rereplic	HT1080 IDH1KD tx	HT1080NT lethal	KB-3-1 cytotox
Cc1ccc(S(=O)(=O)N2CCN(CC(O)CN3CCOCC3)CC2)cc1 (centres undefined)	i	?	?	-1%	2%[9.24 µM]	i
Cc1ccc(OCC(=O)N/N=C/C=C/c2ccco2)c(Br)c1	i	?	16µM*	?	-4%	i
CCOC(=O)c1nn(-c2ccccc2)c2nc(-c3ccc(OC)cc3)c(C#N)c(=O)n12	23µM*	0%	-6%	0%	7%	?
Cc1ccc(S(=O)(=O)N2CCN(C(=O)c3c(C)nn(-c4ccccc4)c3Cl)CC2)cc1	10µM*	?	?	20%	-1%	i
COC(=O)c1cccc(NC(=O)/C=C/c2ccc3c(c2)OCO3)c1	?	?	-7%	?	?	5.8µM*
Cc1nc2ccccc2n1-c1nc(-c2ccco2)cc(C(F)(F)F)n1	i	?	?	5.6µM*	5.6µM*	i
Cc1ccccc1/C=C/c1nc2ccccc2c(=O)[nH]1	?	18µM*	?	-25%	-22%	?
O=C(NCC(c1cccnc1)N1CCN(Cc2ccccc2)CC1)C(=O)Nc1cccc(F)c1 (centres undefined)	i	/	/	/	/	i
COCCNc1nc(NCc2ccccc2OC)c2sccc2n1	?	/	/	?	?	i
CCc1ccc(CN2CCN(S(=O)(=O)Cc3ccccc3)CC2)cc1	10µM*	26%	-2%	-19%	-18%	i
CCOC(=O)c1ccc(NC(=O)CCC(=O)N2Cc3ccccc3Oc3ncccc32)cc1	i	/	/	/	/	i
CC(CCc1ccc(O)cc1)NC(c1ccccc1)c1ccc(Cl)cc1 (centres undefined)	i	16µM*	?	7.3µM*	10µM*	i
COc1ccc(C(=O)c2sc(Nc3ccccc3)c(C(=O)Nc3ccc(OC)c(OC)c3)c2N)cc1	i	-2%	7%	-28%	-10%	i
Cc1ccc(C)c(N(C)C(=O)c2cc3c(s2)-c2ccccc2OC3)c1	?	/	/	/	/	i
Cc1ccc(CN2CCCn3nc(C(=O)NC(C)C)cc3C2=O)cc1	i	/	/	/	/	i
Cc1c(C(=O)N2CCCCCC2)c(S(=O)(=O)Nc2cccc(C#N)c2)c(C)n1C	i	/	/	/	/	i
C/C(=N\NC(=O)c1ccc(Cl)c(S(=O)(=O)Nc2ccccc2Cl)c1)c1ccncc1	23µM*	1%	1%	0%	2%	i
O=C(Nc1cc(-c2ccccc2)[nH]n1)c1ccccc1	?	?	9.2µM*	?	-28%	?
CC(=O)Nc1ncnc2c1c(-c1ccc(Cl)cc1)nn2C(C)(C)C	i	?	-17%	-18%	-19%	i
CCn1c(Cl)c(C=O)s/c1=N\S(=O)(=O)c1ccccc1	?	1.2µM*	15µM*	8.2µM*	13µM*	?
COc1cc(S(=O)(=O)N2CCN(Cc3ccccc3)CC2)ccc1Br	i	10µM*	?	0%	-12%	i
CN1CCN(c2ccc(NC(=O)c3cccc(OCc4ccccc4)c3)cc2)CC1	i	0%	?	18µM*	21µM*	i
COCCN1C=C(C(=O)OC)C(c2cc(Br)c(OC)c(OC)c2)C(C(=O)OC)=C1	i	?	16%	-29%	-16%	i
O=S(=O)(NCc1c(Cl)cccc1Oc1ccccc1)c1ccc(F)cc1	i	?	?	3%	-2%	16µM*
O=C(CCN1C(=O)NC2(CCCC2)C1=O)Nc1ccc(Sc2ccc(Br)cc2)cc1	i	/	/	-29%	-12%	i
SMILES	KB-V1 MDR tox	MCF10A rereplic	SW480 rereplic	HT1080 IDH1KD tx	HT1080NT lethal	KB-3-1 cytotox
CC(C)(C)C1=CC(=Nc2ccccc2N)C=C(C(C)(C)C)C1=O	?	-6%	?	?	?	?
Cc1cc(NC(=O)CSc2[nH]c(=O)cc(C(F)(F)F)c2C#N)no1	i	2%	-16%	8%	4%	i
Cc1ccc(CNC(=O)CCCN2C(=O)CCn3nc(-c4cn(C)c5ccccc45)cc32)cc1	i	/	/	/	/	i
CCn1c2ccccc2c2cc(NC(=O)COc3ccccc3OC)ccc21	6.5µM*	5.8µM*	15µM*	16µM*	?	4.6µM*
Cc1cccc(OCC(=O)NNc2c3ccccc3nc3ccccc23)c1	13µM*	0%	-4%	?	-3%	i
Cc1ccc(C(C)C)c(OCC(O)CN(C)Cc2ccccc2)c1 (centres undefined)	i	?	21µM*	?	?	i
COc1ccc(NC(C)C(=O)N/N=C/c2c(O)ccc3ccccc23)cc1 (centres undefined)	?	?	3.7µM*	?	-20%	?
Cc1cc(C)cc(OCC(O)CN2CCN(Cc3ccc4c(c3)OCO4)CC2)c1 (centres undefined)	i	16µM*	9%	-20%	-10%	i
Clc1ccc(CSc2nnc(-c3c[nH]c4ccccc34)o2)cc1	?	21µM*	1%	?	?	i
Cc1ccc2oc(=O)c3cnn(CC(=O)N(C)c4ccc(F)cc4)c3c2c1	i	/	/	/	/	i
COc1cc(OC)c(/C=C/c2cc[n+](C)c3ccccc23)c(OC)c1	i	/	/	/	/	?
COc1ccc2nc(Sc3c([N+](=O)[O-])nc(C)n3Cc3ccccc3)[nH]c2c1	i	?	?	21µM*	?	?
N#Cc1c(NC2CCCCC2)nc(-c2ccco2)c2c1CCCC2	i	16µM*	13µM*	6%	15%	?
O=C(Nc1cccc(-c2cccc(Cl)c2)c1)C1CCN(CC2CCOC2)CC1 (centres undefined)	i	15%	37%	?	18µM*	?
CCc1ccc(-n2nc(C)c3c(C(=O)Nc4cccc(C(F)(F)F)c4)cc(C)nc32)cc1	?	/	/	/	/	i
CCCCC[C@H](C)N1C[C@@H](COCc2ccccc2)Oc2cc(N3CC[C@H](N(C)C)C3)ccc2S1(=O)=O	?	/	/	-25%	?	i
COc1ccc(CCNC(=O)CSc2cn(CCNC(=O)c3ccccc3F)c3ccccc23)cc1OC	i	/	/	/	/	?
CC(=O)Nc1ccc(NC(=O)C2(C)Cc3c(-c4cccc(C(N)=O)c4)ccnc3O2)cc1 (centres undefined)	i	/	/	2%	?	i
